Assay [1] deals with human Vascular Endothelial Growth Factor Receptor 1 (VEGFR1), FLT1 (gene 2321) (UniProt P17948). The assay is described as follows: NVS_ENZ_hVEGFR1: NovaScreen (NVS) Enzymatic Assay for human Vascular Endothelial Growth Factor Receptor 1 (VEGFR1) (AID 2283226). The procedure, abridged:
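Kinase activity of recombinant human VEGFR1 was read by fluorescence after electrophoretic separation of product from substrate, 1 h post-dosing; initial duplicate single-point testing at 25 uM, followed by concentration-series follow-up, with DMSO as baseline.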

Assay [2] addresses human Vascular Endothelial Growth Factor Receptor 3 (VEGFR3), FLT4 (gene 2324) (UniProt P35916). The assay is described as follows: NVS_ENZ_hVEGFR3: NovaScreen (NVS) Enzymatic Assay for human Vascular Endothelial Growth Factor Receptor 3 (VEGFR3) (AID 2283229). The procedure, abridged:
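Chemicals first run in duplicate at 25 uM, with actives re-tested in concentration series to a top of 50 uM. Recombinant VEGFR3 activity measured after 1 h via fluorescence with mobility-shift product separation; inhibition fitted relative to DMSO.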

For assay [3], the target named is human Vascular Endothelial Growth Factor Receptor 2 (VEGFR2), KDR (gene 3791) (UniProt P35968). The assay is described as follows: NVS_ENZ_hVEGFR2: NovaScreen (NVS) Enzymatic Assay for human Vascular Endothelial Growth Factor Receptor 2 (VEGFR2) (AID 2283230). The procedure, abridged:
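Cell-free recombinant VEGFR2 kinase, fluorescent substrate with electrophoretic mobility-shift separation; read 1 h after dosing. Screened at 25 uM in duplicate, hits to concentration-response up to 50 uM; loss-of-signal versus DMSO.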

The target in assay [4] is sheep Cyclooxygenase-1 (Cox1), PTGS1 (gene 443551) (UniProt P05979). Put plainly: NVS_ENZ_oCOX1: NovaScreen (NVS) Enzymatic Assay for sheep Cyclooxygenase-1 (Cox1) (AID 2283239).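 Further: actives reduce cyclooxygenase activity so potencies are for inhibitors.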 Put shortly:
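Absorbance read-out of cyclooxygenase activity in a cell-free preparation from sheep seminal vesicles, taken 0.66 hour after dosing. Initial testing was in duplicate at 25 uM, and confirmatory testing was run in concentration series.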

Assay [5] has as its target rabbit Imidazoline 2 Central (I2C), CKB (gene 100009085) (UniProt P00567). The assay is described as follows: NVS_ENZ_rabI2C: NovaScreen (NVS) Enzymatic Assay for rabbit Imidazoline 2 Central (I2C) (AID 2283228). The procedure, abridged:
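Rabbit brain membranes, cell-free; readout by filter-based scintillation counting 1.5 hours after dosing, loss of signal vs DMSO. Initial duplicate test at 25 uM, then concentration-response with 50 uM top concentration.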

In assay [6] the test system is guinea pig Muscarinic, Peripheral (Mperiperal) Receptor, Non-selective Binding, gene 100379235. Put plainly: NVS_GPCR_gMPeripheral_NonSelective: NovaScreen (NVS) G Protein-Coupled Receptor Assay for guinea pig Muscarinic, Peripheral (Mperiperal) Receptor, Non-selective Binding (AID 2283250). Put shortly:
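Screened in duplicate at 25 uM, hits retested in concentration series to 50 uM max, using bladder membrane radioligand displacement from guinea pig. Filtration and scintillation counting 1 h post-dose, fitted relative to DMSO.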

In assay [7] the target is human Adenosine A1 Receptor (AdoRA1), ADORA1 (gene 134) (UniProt P30542). The assay is described as follows: NVS_GPCR_hAdoRA1: NovaScreen (NVS) G Protein-Coupled Receptor Assay for human Adenosine A1 Receptor (AdoRA1) (AID 2283254). The procedure, abridged:
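Radioligand competition binding on human cortical membranes, 1 h after compound addition; bound radioactivity read by filtration and scintillation counting. Loss of signal versus DMSO baseline scored as displacement; primary screen duplicate at 25 uM, actives retested in concentration series.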

For assay [8], the target named is human Serotonin, 5-Hydroxytryptamine Receptor 7 (5HT7), HTR7 (gene 3363) (UniProt P34969). The assay is described as follows: NVS_GPCR_h5HT7: NovaScreen (NVS) G Protein-Coupled Receptor Assay for human Serotonin, 5-Hydroxytryptamine Receptor 7 (5HT7) (AID 2283255).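 Further: hits reduce specific radioligand binding relative to DMSO.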 Put shortly: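 Filter-bound radioactivity counted after 1 h, with loss of specific radioligand binding fitted against DMSO. Membrane protein came from CHO cells expressing human 5HT7. Chemicals were tested first at 25 uM in duplicate, then in concentration series if active.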

The target in assay [9] is human Tropomyosin Receptor Kinase A (TRKA), NTRK1 (gene 4914) (UniProt P04629). Put plainly: NVS_ENZ_hTrkA: NovaScreen (NVS) Enzymatic Assay for human Tropomyosin Receptor Kinase A (TRKA) (AID 2283224). Put shortly:
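Compounds were screened at 25 uM in duplicate, then concentration series to a 50 uM top for those meeting threshold (e.g. 30% inhibition). Enzyme was recombinant human TrkA, incubated 1 h. Product formation was quantified by fluorescence after mobility-shift separation.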

The test system of assay [10] is bovine Angiotensin II Receptor Type 2 (AT2), gene 407157. The assay is described as follows: NVS_GPCR_bAT2: NovaScreen (NVS) G Protein-Coupled Receptor Assay for bovine Angiotensin II Receptor Type 2 (AT2) (AID 2283240). The procedure, abridged: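 Radioligand displacement on bovine cerebellar membranes, 1 hour incubation, filter-based scintillation counting; loss of signal vs DMSO. Duplicate single-point screen at 25 uM, then concentration-response to 50 uM maximum.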

In assay [11] the target is human Serotonin, 5-Hydroxytryptamine Receptor 2A (5HT2A), HTR2A (gene 3356) (UniProt P28223). Put plainly: NVS_GPCR_h5HT2A: NovaScreen (NVS) G Protein-Coupled Receptor Assay for human Serotonin, 5-Hydroxytryptamine Receptor 2A (5HT2A) (AID 2283249). The procedure, abridged: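 Radioligand displacement on human cortex tissue extract, counted by filtration and scintillation 1.5 h post-dosing. Initial single-concentration screen at 25 uM in duplicate, concentration series in follow-up; DMSO as baseline.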

Assay [12] has as its target Adenosine receptor A1 (Bos taurus) (UniProt P28190). Put plainly: NVS_GPCR_bAdoR_NonSelective: NovaScreen (NVS) G Protein-Coupled Receptor Assay for bovine Adenosine Receptor (AdoR), Non-selective Binding (AID 2283244). Put shortly:
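Cell-free binding with membranes from bovine striatum: radioligand displaced by test chemical, read after 1 h by filtration and scintillation. Single-point 25 uM duplicate primary, 50 uM top concentration in follow-up curves, DMSO baseline.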

In assay [13] the test system is guinea pig Leukotriene B4 Receptor (LTB4), gene 100379538. Put plainly: NVS_GPCR_gLTB4: NovaScreen (NVS) G Protein-Coupled Receptor Assay for guinea pig Leukotriene B4 Receptor (LTB4) (AID 2283247). The procedure, abridged:
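Membranes from guinea pig spleen incubated 2 h with radioligand and compound; bound counts measured by filtration and scintillation. Screened first at 25 uM in duplicate, then actives titrated to a 50 uM top concentration relative to DMSO.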

Assay [14] has as its target bovine Dopamine Receptor (DR), Non-selective Binding, DRD1 (gene 281125) (UniProt Q95136). Put plainly: NVS_GPCR_bDR_NonSelective: NovaScreen (NVS) G Protein-Coupled Receptor Assay for bovine Dopamine Receptor (DR), Non-selective Binding (AID 2283241). Put shortly: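 Filter-based radioligand binding with bovine striatal membrane, incubated 1 h; DMSO as negative baseline. Initial duplicate single-point test at 25 uM preceded concentration series for actives.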

Assay [15] concerns the target rat Constitutive Nitric Oxide Synthase (CNOS), Nos1 (gene 24598) (UniProt P29476). The assay is described as follows: NVS_ENZ_rCNOS: NovaScreen (NVS) Enzymatic Assay for rat Constitutive Nitric Oxide Synthase (CNOS) (AID 2283236). Put shortly: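 Single 25 uM duplicate screen, then concentration series to 50 uM for chemicals meeting threshold. Rat brain membrane-derived CNOS activity detected radiometrically by filtration and scintillation counting, 1 h after compound addition; DMSO as baseline.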

The structures appear in SMILES notation. Inconclusive results are not listed. Activity calls are given as the source filed them. How the source made its calls: active means hit-call score of the fitted dose curve at least 0.9, where 1 is the maximum; inconclusive means response in the unintended direction; inactive means score below 0.9.

Sequence of human Serotonin, 5-Hydroxytryptamine Receptor 7 (5HT7), HTR7 (gene 3363) (P34969 whole entry, looked up): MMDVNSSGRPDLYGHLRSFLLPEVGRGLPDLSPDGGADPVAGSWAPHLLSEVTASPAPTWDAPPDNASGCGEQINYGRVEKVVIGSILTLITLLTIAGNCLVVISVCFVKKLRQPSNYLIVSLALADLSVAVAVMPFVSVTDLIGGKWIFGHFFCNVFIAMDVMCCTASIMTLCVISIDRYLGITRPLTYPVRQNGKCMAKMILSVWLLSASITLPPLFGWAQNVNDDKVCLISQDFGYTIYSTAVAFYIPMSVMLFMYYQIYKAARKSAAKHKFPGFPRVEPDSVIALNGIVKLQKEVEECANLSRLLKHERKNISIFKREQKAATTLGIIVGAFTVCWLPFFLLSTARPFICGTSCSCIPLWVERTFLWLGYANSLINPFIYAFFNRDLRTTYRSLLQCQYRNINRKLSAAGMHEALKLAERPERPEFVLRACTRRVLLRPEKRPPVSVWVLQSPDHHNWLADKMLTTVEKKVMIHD
Sequence of human Vascular Endothelial Growth Factor Receptor 2 (VEGFR2), KDR (gene 3791) (P35968 whole entry, looked up): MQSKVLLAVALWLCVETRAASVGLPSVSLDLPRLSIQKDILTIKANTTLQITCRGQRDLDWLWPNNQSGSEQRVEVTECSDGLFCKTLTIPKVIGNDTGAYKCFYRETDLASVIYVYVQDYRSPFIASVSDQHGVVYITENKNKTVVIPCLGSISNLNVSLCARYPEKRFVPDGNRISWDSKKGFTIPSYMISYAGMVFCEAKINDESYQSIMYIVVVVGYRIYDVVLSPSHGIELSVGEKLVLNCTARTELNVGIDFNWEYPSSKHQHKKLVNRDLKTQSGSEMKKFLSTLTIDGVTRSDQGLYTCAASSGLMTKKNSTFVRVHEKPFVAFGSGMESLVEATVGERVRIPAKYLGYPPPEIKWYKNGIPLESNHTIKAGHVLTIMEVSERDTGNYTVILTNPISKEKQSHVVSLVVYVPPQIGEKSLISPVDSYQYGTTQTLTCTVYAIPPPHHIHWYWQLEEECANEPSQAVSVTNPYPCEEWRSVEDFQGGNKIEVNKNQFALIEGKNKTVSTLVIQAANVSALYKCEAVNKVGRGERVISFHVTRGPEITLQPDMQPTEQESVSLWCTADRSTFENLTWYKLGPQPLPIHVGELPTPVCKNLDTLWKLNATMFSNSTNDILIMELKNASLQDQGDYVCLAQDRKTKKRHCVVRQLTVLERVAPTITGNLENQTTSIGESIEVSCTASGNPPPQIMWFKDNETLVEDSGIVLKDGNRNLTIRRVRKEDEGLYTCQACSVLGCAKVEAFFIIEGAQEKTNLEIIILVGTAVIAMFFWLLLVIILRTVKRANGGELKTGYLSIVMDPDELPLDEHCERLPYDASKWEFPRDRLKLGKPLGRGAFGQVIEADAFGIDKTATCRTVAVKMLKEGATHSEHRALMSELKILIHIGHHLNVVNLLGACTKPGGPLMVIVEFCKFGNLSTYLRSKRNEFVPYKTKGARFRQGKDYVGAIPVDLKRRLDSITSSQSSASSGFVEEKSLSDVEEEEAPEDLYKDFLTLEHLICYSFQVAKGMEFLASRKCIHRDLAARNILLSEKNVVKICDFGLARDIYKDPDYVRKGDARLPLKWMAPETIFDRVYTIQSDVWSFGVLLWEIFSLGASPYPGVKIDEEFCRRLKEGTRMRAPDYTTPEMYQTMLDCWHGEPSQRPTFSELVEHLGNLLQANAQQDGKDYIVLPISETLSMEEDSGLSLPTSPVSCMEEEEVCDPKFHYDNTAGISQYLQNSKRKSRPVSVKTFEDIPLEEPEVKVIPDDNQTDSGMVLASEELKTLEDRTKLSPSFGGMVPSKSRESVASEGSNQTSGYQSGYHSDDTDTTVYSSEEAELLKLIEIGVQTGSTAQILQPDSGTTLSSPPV
Sequence of human Serotonin, 5-Hydroxytryptamine Receptor 2A (5HT2A), HTR2A (gene 3356) (P28223 whole entry, looked up): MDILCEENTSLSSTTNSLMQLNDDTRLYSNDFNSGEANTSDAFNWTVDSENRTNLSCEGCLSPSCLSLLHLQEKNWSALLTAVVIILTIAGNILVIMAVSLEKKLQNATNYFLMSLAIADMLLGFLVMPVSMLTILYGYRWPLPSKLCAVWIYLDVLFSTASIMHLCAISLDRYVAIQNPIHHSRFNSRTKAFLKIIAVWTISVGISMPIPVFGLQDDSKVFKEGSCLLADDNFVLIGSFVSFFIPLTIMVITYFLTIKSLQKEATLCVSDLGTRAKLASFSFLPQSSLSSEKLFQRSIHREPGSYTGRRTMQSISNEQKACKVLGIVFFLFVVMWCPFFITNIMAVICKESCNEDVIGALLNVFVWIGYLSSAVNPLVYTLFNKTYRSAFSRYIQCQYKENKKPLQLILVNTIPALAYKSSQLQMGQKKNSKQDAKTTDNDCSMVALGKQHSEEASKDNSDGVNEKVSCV
Sequence of sheep Cyclooxygenase-1 (Cox1), PTGS1 (gene 443551) (P05979 whole entry, looked up): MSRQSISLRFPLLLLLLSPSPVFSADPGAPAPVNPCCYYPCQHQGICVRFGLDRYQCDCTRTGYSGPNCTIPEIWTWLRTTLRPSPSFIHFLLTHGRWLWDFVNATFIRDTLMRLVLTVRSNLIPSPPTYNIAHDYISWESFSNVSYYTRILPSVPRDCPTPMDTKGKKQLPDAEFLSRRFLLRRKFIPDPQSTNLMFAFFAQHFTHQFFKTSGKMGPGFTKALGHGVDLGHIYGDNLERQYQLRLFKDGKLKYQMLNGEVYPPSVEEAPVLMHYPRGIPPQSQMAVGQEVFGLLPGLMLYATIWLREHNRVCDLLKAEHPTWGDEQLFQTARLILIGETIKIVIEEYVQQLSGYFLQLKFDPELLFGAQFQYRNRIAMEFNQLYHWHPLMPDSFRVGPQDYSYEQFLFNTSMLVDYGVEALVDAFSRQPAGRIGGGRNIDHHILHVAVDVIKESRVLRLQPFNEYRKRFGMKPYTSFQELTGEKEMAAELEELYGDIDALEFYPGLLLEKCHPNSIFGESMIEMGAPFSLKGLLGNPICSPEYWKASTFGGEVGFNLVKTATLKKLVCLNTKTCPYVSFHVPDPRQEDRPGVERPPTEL
Sequence of human Adenosine A1 Receptor (AdoRA1), ADORA1 (gene 134) (P30542 whole entry, looked up): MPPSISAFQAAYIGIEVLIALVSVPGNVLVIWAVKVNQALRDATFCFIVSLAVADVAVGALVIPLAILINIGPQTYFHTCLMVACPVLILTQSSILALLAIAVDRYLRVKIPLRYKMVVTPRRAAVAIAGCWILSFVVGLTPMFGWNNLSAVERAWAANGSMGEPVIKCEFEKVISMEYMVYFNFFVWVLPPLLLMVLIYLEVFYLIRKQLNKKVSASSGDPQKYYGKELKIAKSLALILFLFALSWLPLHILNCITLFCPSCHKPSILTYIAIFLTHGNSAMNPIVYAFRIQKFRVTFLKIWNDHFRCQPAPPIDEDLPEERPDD
Sequence of human Vascular Endothelial Growth Factor Receptor 3 (VEGFR3), FLT4 (gene 2324) (P35916 whole entry, looked up): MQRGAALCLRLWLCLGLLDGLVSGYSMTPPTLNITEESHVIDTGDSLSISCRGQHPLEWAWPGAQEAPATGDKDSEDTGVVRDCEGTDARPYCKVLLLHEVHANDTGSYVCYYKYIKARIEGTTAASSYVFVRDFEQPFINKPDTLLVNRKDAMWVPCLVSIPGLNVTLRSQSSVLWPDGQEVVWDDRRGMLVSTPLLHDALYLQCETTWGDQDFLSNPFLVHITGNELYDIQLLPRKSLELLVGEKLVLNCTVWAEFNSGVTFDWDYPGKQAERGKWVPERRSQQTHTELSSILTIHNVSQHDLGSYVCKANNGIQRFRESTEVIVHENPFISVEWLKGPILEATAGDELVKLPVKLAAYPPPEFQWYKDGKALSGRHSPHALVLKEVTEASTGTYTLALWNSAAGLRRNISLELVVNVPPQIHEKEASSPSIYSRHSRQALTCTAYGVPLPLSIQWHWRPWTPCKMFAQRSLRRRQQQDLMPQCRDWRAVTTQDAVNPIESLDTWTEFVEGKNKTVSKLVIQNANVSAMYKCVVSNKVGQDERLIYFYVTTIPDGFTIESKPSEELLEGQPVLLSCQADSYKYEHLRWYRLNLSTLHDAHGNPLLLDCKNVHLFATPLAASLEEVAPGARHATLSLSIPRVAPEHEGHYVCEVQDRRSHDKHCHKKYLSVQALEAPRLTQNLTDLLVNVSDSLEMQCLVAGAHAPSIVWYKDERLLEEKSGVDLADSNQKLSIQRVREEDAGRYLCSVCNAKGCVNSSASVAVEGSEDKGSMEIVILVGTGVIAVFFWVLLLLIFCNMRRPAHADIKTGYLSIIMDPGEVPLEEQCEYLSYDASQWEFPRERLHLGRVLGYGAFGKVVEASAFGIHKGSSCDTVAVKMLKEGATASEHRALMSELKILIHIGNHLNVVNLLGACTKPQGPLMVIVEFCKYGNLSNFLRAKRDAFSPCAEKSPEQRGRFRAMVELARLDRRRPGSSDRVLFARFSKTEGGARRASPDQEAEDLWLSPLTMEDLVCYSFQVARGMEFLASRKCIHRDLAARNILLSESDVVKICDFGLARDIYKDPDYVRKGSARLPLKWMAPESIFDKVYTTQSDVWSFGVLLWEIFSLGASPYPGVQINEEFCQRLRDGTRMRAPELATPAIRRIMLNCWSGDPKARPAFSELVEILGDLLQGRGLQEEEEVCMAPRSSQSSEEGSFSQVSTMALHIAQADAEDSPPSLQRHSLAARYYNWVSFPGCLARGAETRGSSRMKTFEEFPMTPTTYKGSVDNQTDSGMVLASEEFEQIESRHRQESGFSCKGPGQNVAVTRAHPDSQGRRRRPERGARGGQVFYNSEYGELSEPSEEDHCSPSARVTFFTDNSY
Sequence of rabbit Imidazoline 2 Central (I2C), CKB (gene 100009085) (P00567 whole entry, looked up): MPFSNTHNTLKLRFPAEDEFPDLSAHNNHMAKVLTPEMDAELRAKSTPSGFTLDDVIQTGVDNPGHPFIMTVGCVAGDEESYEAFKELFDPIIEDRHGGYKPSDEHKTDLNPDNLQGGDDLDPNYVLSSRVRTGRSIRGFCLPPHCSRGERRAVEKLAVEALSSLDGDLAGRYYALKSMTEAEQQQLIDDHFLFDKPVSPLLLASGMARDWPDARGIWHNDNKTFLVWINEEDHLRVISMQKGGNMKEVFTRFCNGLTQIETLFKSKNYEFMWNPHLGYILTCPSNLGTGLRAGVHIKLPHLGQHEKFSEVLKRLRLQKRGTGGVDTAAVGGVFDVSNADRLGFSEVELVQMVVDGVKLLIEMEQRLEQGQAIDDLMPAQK

Regarding `Cc1ccc(N)cc1O`, the call in [1], in [2] and in assay [3] was inactive.

With `CC(C)c1cccc(C(C)C)c1N1C(=O)c2ccc(O)cc2C1=O`, the call in [1] and in [2] was inactive. The AC50 in [4] was 2.48 µM (active).

Consider `Nc1ccc(Nc2ccccc2)cc1`, for which the values for the AC50 in assay [5] and in [8] were 4.76 µM (active) and 7.22 µM (active), respectively. Moreover, the outcome in assay [6] and in assay [7] was inactive.

For `Fc1ccccc1[C@@H](F)COC1CCC(Nc2ncnc3[nH]ncc23)CC1` (some centres undefined), in [5], the outcome was inactive. In assay [3], the AC50 was 213 nM (active).

`CC(=O)OCCC(C)C`: the result in [9] and in [8] was inactive.

Take `On1ccccc1=S`: the molecule was classed as inactive in assay [3].

For `CCCCCCCCCCCCCCCO`, the result in assay [3] was inactive.

For the molecule `CNS(=O)(=O)c1cc(C(=O)N2CCC(CCN3C4CCC3CC(n3c(C)nc5ccccc53)C4)(c3cccc(F)c3)CC2)c(Cl)cc1F` (centres undefined), in [10], the outcome was inactive. The AC50 in assay [11] was 1.52 µM (active); in assay [6], 5.36 µM (active); in [8] it was 4.35 µM (active).

For `Cc1ccc(C)c(O)c1`, the molecule was classed as inactive in assay [4] and in assay [12].

On to `CCOC(=O)COc1ccc2c(c1)CC(NCC(O)c1cccc(Cl)c1)CC2` (centres undefined), for which, in assay [3], the result was inactive. The values for the AC50 in assay [11], in assay [6] and in assay [8] were 12.1 µM (active), 22.9 µM (active) and 22.9 µM (active), respectively.

Regarding `COc1ccc(-n2nc(C(F)F)cc2-c2ccc(S(C)=O)cc2)cc1` (centres undefined), the concentration at half-maximal activity (AC50) in [7] is 5.7 µM (active).

Consider `O=C(NS(=O)(=O)/C=C/c1ccccc1)c1ccc(F)cc1Cl`, for which the AC50 in assay [10] was 15 µM (active); in assay [13], 12.4 µM (active).

Take `CCn1nc(Cc2ccccc2)cc1C1CCN(C[C@H]2C[C@H](N(C)[C@@H](C(=O)O)C(C)C)C[C@@H]2c2cccc(F)c2)CC1`: the AC50 in assay [14] is 18.6 µM (active).

As to `CC/C(=C\C(=N/O)C(N)=O)C(C)[N+](=O)[O-]` (centres undefined), the outcome in assay [15] and in assay [11] was inactive.

Take `CC(C)=CCCC(C)CCO` (centres undefined): the molecule was called inactive in assay [15]. Further, the AC50 in [4] was 21.6 µM (active).

Usually AC50 stands for the midpoint of the concentration-response curve, whichever way the signal moves.

Source of the values: PubChem BioAssay (EPA / NIEHS).
